# Assay outcomes (PubChem)
# A selection: hits, their analogues and other compounds. The true share with any hit is near 12%.
# BAZ2B block: BAZ2B (human) inhibition. AlphaScreen BAZ2B-H3K14Ac peptide displacement. 360,000 compounds, 4.4% hits. Q9UIF8. Potency, µM (doses to about 114 µM), without a hit: at the highest dose activity change, negative = inhibition, hits mostly inhibitors; note: % is set by controls: 0 for no effect and ±100 for the full control effect; nearly all actives have a fitted effect of over 60% in size
#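 Complex of BAZ2B and biotin-H3K14Ac (50 nM apiece) forms over 30 min at RT, then faces library compounds up to 110 uM for another 30 min; AlphaScreen beads added, 20 min dark incubation, luminescence read.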
# Sfp inh: blocks B. subtilis Sfp PPTase activity; Potency, µM, for inactives: largest response in the series, negative = inhibition, actives largely listed as inhibitors; Biochemical Sfp PPTase activity, qHTS; 310,000 compounds, 3.5% hits; AID 1490; Q9F4F7;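 note: the enzyme is Sfp with the accession as filed and its product quenches rhodamine fluorescence; 0% = enzyme reaction without inhibitor and -100% = no enzyme wells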
#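 Sfp 15 nM + cpd, 15 min RT; start w/ rhodamine-CoA 5 uM, BHQ-2-YbbR 12.5 uM (final); 50 mM Hepes pH 7.6, 10 mM MgCl2, 0.01% NP-40, 0.01% BSA; read 525/598 nm at 0 and 30 min.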
# G9a inh: blocks human histone lysine methyltransferase G9a; Q96KQ7; G9a H3K9 monomethylation, AlphaScreen, 2 h; Potency, µM (top dose mostly 102 µM), without a hit: at the highest dose activity, negative = inhibition, usual class: inhibitors; 350,000 compounds, 8.8% hits; note: % is set by controls: 0 for no effect and ±100 for the full control effect; nearly all actives have a fitted effect of over 75% in size
# Target sequence (Q96KQ7 913-1193 limits assumed): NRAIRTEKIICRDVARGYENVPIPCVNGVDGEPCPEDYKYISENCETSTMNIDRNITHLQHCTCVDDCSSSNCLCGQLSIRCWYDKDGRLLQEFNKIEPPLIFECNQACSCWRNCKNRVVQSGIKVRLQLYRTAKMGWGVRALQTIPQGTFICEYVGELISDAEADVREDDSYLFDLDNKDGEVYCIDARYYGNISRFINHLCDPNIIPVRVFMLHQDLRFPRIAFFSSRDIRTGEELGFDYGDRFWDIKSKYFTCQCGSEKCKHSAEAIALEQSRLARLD
#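 Compounds were preincubated with 20 nM G9a for 15 min, after which biotinylated H3K9 peptide (500 nM) and SAM (20 uM) started a 2 h room-temperature reaction. Monomethylated product was quantified by antibody-based AlphaScreen chemiluminescence.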
# L3MBTL1 inh: L3MBTL1 (human) inhibition. AlphaScreen L3MBTL1–H3K9me1 peptide binding. 230,000 compounds, 0.66% hits. Q9Y468. Potency, µM (titrated, usually from 57.1 µM), inactives show at the highest dose activity, negative = inhibition, actives largely listed as inhibitors. AID 485360; note: % is set by controls: 0 for no effect and ±100 for the full control effect; nearly all actives have a fitted effect of over 60% in size
#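 L3MBTL1 50 nM + b-AHA-H3(1-15)K9me1 75 nM, 30 min RT; compound added, 30 min RT; streptavidin donor/Ni-chelate acceptor beads 10 ug/mL each final, 30 min RT dark; AlphaScreen read.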
# JMJD2A Tudor inh: JMJD2A Tudor domain (human) inhibition | 390,000 compounds, 4.4% hits | O75164 | Potency, µM (highest dose often 114 µM), for inactives: at the top dose activity change, negative = inhibition, hits mostly inhibitors | AID 504339 | AlphaScreen JMJD2A-Tudor / H3K4me3 peptide binding; note: % is set by controls: 0 for no effect and ±100 for the full control effect; nearly all actives have a fitted effect of over 50% in size
# HP1b chromo inh: blocks HP1-beta chromodomain binding to methylated histone tails; AlphaScreen HP1-beta / biotin-H3K9me3 peptide binding; Potency, µM (series often up to 114 µM), inactives show top-dose activity change, negative = inhibition, actives largely listed as inhibitors; P83916; 390,000 compounds, 0.56% hits; note: nearly all actives have a fitted effect of over 70% in size
# Target sequence (P83916 whole entry, looked up): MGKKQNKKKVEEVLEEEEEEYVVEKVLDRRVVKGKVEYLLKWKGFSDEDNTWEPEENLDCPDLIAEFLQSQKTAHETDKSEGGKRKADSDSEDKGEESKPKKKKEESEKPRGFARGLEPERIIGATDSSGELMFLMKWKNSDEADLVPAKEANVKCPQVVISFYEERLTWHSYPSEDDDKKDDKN
#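 Compound inhibition of the preformed complex between 50 nM HP1-beta and 50 nM biotinylated H3K9me3 peptide was read by AlphaScreen. Buffer was PBS pH 7.4 with 0.01% Tween-20. Incubations ran 30 min at room temperature, with 10 ug/mL donor/acceptor beads.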
# Starred values were filed as active, the others as inactive; u = inconclusive; x = not tested or not shown; ! = repeats disagree; [ ] = another dose, or the depositor's remark. Calls come from the whole dose curve; as a rule, active = well fitted curve in the direction sought with a large enough effect; inconclusive = small, poorly fitted or top-dose-only effect, or another doubt; inactive = no such curve, though single readings can be large; an effect the other way counts as inactive or inconclusive. Potency is the fitted concentration of half-maximal effect.
SMILES,BAZ2B block,Sfp inh,G9a inh,L3MBTL1 inh,JMJD2A Tudor inh,HP1b chromo inh
CC(C)N(C(=O)c1cc2c(Cl)nc3ccccc3c2s1)C1CCCCC1,-5.0%,x,-4.3%[59 µM],x,-12.8%,25.5%
NS(=O)(=O)c1ccc(NC(=O)c2cc(-c3cc(Cl)ccc3O)n[nH]2)cc1,3.1%,u,45.1%,x,-18.1%,14.5%
COc1cc(OC)cc(-c2nnc3n2N=C(c2ccc(OC)cc2OC)CS3)c1,x,56.2µM*,x,x,u,x
N#Cc1c(SCC(=O)Nc2nncs2)sc2c(O)cc(=O)[nH]c12,10µM*,14.1µM*,u,x,25.1µM*,u
O=C(NC1(C(F)(F)F)NC(=O)N(Cc2ccco2)C1=O)c1cccnc1 (stereo unspecified),11.1%,u,39.8µM*,3.7%,-9.1%,33.7%
Cn1c(=S)ccc2ccccc21,-22.4%,44.7µM*,10µM*,-13.7%,-13.9%,u
CCC(O)C1CCN(C(=O)c2cc(COc3ccc(F)cc3F)on2)CC1 (stereo unspecified),-11.9%,6.0%,9.6%,x,15.2%,24.7%
NC(=O)c1ccsc1NC(=O)CSc1n[nH]c(N)n1,x,x,x,0.9%,-0.7%,21.9%
CCOc1ccc(S(=O)(=O)N/N=C(\C)Cc2ccc(OC)cc2)cc1,u,9.5%,39.8µM*,-2.2%,-14.6%,17.2%
O=C(NC(=S)Nn1cnc2c(cnn2-c2ccccc2)c1=O)c1ccc(Oc2ccccc2)cc1,5.1%,-2.5%,7.2%[59 µM],0.5%,-12.1%,12.3%
Cc1ccc(S(N)(=O)=O)cc1NC(=O)C(c1ccccc1)c1ccccc1,-4.6%,7.6%,x,x,-17.1%,32.5%
O=C(NC(=S)Nc1ccc(N2CCOCC2)cc1)c1cccc(Cl)c1Cl,u,8.6%,x,x,-16.6%,31.9%
Cc1nc2c(nnn2Cc2ccccc2)c(=O)[nH]1,x,2.7%,u,x,8.91µM*,u
Cc1ccc(S(=O)(=O)N2CCCOC2CNC(=O)C(=O)NCCCn2ccnc2)cc1 (stereo unspecified),50.1µM*,-6.5%,-27.3%[59 µM],-11.2%,-23.2%,21.4%
O=C(/C=C/Nc1ccc(Nc2ccccc2)cc1)c1cccs1,12.6µM*,5.8%,3.98µM*,u,u,u
O=[N+]([O-])c1ccc(Nc2nc(N3CCOCC3)nc(N3CCOCC3)n2)cc1,x,x,x,x,-11.6%,8.2%
COCCN1C(=O)C(CC(=O)Nc2ccccc2)SC1=Nc1ccc(OC)cc1 (stereo unspecified),-5.6%,11.0%,-4.0%[59 µM],x,-8.5%,31.8%
CCN(CC)S(=O)(=O)c1cccc(C(=O)NCC2CCCCC2)c1,1.9%,18.5%,-8.7%,x,28.2µM*,7.8%
CCOC(=O)c1c(C)[nH]c(C)c1C(=O)CSc1nnc(-c2ccncc2)n1Cc1ccccc1,u,3.2%,56.2µM*,x,-21.7%,-1.1%
c1ccc(N=Nc2cn[nH]c2-c2ccco2)cc1,u,7.8%,u,u,u,u
O=C(COC(=O)C1CC1)Nc1ncc(Cl)cc1Cl,u,x,u,u,u,-15.4%
Cc1ccc(NC(=O)Cn2c(=O)n(CCCCC(=O)NCCc3ccccc3)c(=O)c3ccccc32)c(C)c1,0.8%,x,-4.0%[59 µM],x,-7.5%,33.7%
Cn1c2ccccc2c2cc(/C=N/NC(=O)c3cc(O)cc(O)c3)ccc21,35.5µM*,-5.4%,50.1µM*,x,56.2µM*,u
c1ccc(-c2nnc(-c3ccccn3)nn2)nc1,x,x,x,x,-23.5%[11.4 µM],37.5%
Cc1cc(C(=O)Nc2nc(C)c(C(=O)N(C)C)s2)ccc1[N+](=O)[O-],-5.5%,-1.7%,-3.6%[59 µM],1.4%,-12.5%,18.3%
SMILES,BAZ2B block,Sfp inh,G9a inh,L3MBTL1 inh,JMJD2A Tudor inh,HP1b chromo inh
CCOc1ccccc1N1CCN(Cc2cccc(OC)c2O)CC1,-10.9%,12.8%,-5.0%[59 µM],-1.2%,-23.1%,13.9%
O=C(NC(=S)NCc1ccccc1)c1ccccc1,-25.5%,-2.4%,44.7µM*,-5.7%,-21.5%,30.4%
COc1ccccc1CNC(=O)c1ccccc1SCC(=O)NCc1ccco1,7.6%,x,3.16µM*,-9.6%,-34.5%,-0.4%
COc1ccc(OC)c(NC(=O)COc2coc(CN3CCc4ccccc43)cc2=O)c1,u,x,u,-20.8%,-28.3%,5.9%
O=C(/C=C/c1ccco1)N1CCN(S(=O)(=O)c2ccccc2)CC1,x,x,x,u,56.2µM*,50.1µM*
O=[N+]([O-])c1ccc(N/N=C/c2sc(N3CCOCC3)nc2-c2ccccc2)c(S(=O)(=O)Nc2ccccc2Cl)c1,u,9.9%,70.8µM*,-16.6%,-32.4%,-9.4%
c1ccc2c(N3CCCCC3)nc(N3CCCC3)nc2c1,12.0%,-3.8%,-6.3%[12.7 µM],11.5%,12.8%,53.6%
COc1ccc2nc(Nc3nc(C)c(C(C)=O)s3)sc2c1,29.9%,-7.6%,-15.0%[59 µM],59.1%,7.1%[57.1 µM],12.2%
Cc1c(Br)c(=O)oc2c(Br)c(O)c(O)cc12,u,u,28.2µM*,3.55µM*,44.7µM*,-11.4%
O=C1CSC2(C(=O)N(Cc3ccccc3)c3ccccc32)N1c1ccc(Cl)cc1 (stereo unspecified),4.3%,x,-40.1%[59 µM],x,-19.9%,27.9%
C/C(=C\C(=O)c1ccccc1)Nc1ccc(N2CCOCC2)cc1,-1.0%,2.1%,79.4µM*,x,-27.0%,22.8%
CCOc1ccc(/C=C/C2=Cc3c(sc(NC(=O)CSc4n[nH]c(N)n4)c3C#N)C(C)(C)C2)cc1,39.8µM*,39.8µM*,u,-8.5%,u,-30.3%
CCN(CC)S(=O)(=O)c1cccc(C(=O)NCC2CCCO2)c1 (stereo unspecified),u,4.1%,5.9%,x,-8.1%,27.0%
CCOC(=O)C(Cc1ccc(NC(C)=O)cc1)N1C(=O)c2ccccc2C1=O (stereo unspecified),8.6%,x,-12.3%[2.33 µM],7.4%,-1.3%,21.3%
Cc1cccc(C2N(c3nccs3)C(=O)C3CCCN32)c1 (stereo unspecified),u,u,7.94µM*,-3.1%,-26.0%[57.1 µM],36.2%
CCOC(=O)c1nnc(-c2ccccc2)nc1Sc1ccccc1Cl,-7.1%,79.4µM*,-5.9%,x,u,6.7%
CCOC(=O)N1CCC(NC(=O)c2ccc3c(c2)N(Cc2cc(C)ccc2C)C(=O)c2ccccc2S3(=O)=O)CC1,-5.5%,x,-5.1%[59 µM],x,-3.4%,27.7%
Cc1ccc(OCC(=O)N(Cc2ccc(N(C)C)cc2)CC2CCCO2)cc1C (stereo unspecified),31.6µM*,x,14.1µM*,x,50.1µM*,u
Cc1cc(NS(=O)(=O)c2ccc(NC(=O)COc3ccc(Br)cc3)cc2)nc(C)n1,-21.8%,3.9%,x,x,20µM*,2.0%
COC(=O)c1c(NC(=O)C2CCCCC2C(=O)O)sc2c1CCCCC2 (stereo unspecified),-30.4%,1.2%,31.6µM*,-8.3%,-15.9%,-11.1%
NC(=O)c1cc2cc(Br)ccc2o/c1=N/NC(=O)c1cccc(F)c1,4.1%,-0.9%,-7.8%,x,-1.8%,21.7%
O=C1C(Cl)=C(N2CCC(C(=O)O)CC2)C(=O)c2ccccc21,u,u,50.1µM*,-25.6%,-25.8%,-2.6%
